PubChem BioAssay AID1220 (Sanford-Burnham Center for Chemical Genomics, 2008)
The whole screen tested about 190,000 compounds, of which about 1,300 (0.68%) were called active. Rule as the data show it: active = inhibition above about 50%; inactive = the rest. Many of the other results were omitted from the sample, so actives are more common in it than they were.

Molecular target: Mannose-6-phosphate isomerase (Homo sapiens) (UniProt P34949)
Assay: MPI inhibition at elevated mannose 6-phosphate – biochemical, fluorescence intensity, high mannose 6-phosphate, primary screen (AID 1220)
Settings: recombinant PMI enzyme, coupled fluorescence intensity; at 20 µM; active compounds read high

Chain of Mannose-6-phosphate isomerase (Homo sapiens) (P34949 whole entry, looked up): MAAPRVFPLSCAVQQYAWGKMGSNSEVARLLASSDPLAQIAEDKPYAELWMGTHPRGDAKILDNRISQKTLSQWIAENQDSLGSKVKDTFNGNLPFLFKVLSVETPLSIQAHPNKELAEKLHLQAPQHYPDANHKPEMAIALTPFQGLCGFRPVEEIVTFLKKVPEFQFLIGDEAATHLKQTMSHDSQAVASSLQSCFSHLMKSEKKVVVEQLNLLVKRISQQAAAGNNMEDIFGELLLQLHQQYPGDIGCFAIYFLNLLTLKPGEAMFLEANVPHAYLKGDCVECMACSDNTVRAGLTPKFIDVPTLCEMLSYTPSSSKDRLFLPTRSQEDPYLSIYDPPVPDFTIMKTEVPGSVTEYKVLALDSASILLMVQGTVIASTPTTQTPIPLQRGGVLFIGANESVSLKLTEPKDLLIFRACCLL

inhibition, inactive:
CCOc1ccccc1NC(=O)c1ccc2nccnc2c1 14.2%
CCOC(=O)c1c(C)oc2c1c(C(c1cccnc1)N1CCCCC1)c(O)c1ccccc12 (stereo not given) 26.9%
O=c1[nH]c(=O)c2nc3c4ccccc4c4ccccc4c3nc2[nH]1 11.6%
CCN(CC)C(=O)CSc1nc(O)c(Cc2ccccc2)c(=O)n1-c1ccccc1 -5.3%
Cc1ccc(S(=O)(=O)Nc2cccc3cccnc23)cc1 16.3%
O=[N+]([O-])c1ccc(Oc2cccc(F)c2)c2ccncc12 -0.7%
Oc1c(C(Nc2ccccn2)c2cccnc2)cc(Cl)c2cccnc12 (stereo not given) 43.5%
Oc1c(C(Nc2nc3ccccc3s2)c2ccco2)ccc2cccnc12 (stereo not given) 34.8%
C/C(=N\NC(=O)C(=O)Nc1ccc(C)cc1)c1ccncc1 -7.3%
O=C(NCc1ccccc1)C1=C[C@H](c2ccc(Br)cc2)C[C@H](OCc2ccc(CO)cc2)O1 37.7%
Nc1nc2c(Cl)ccc(Cl)c2s1 8%
CCc1ccc(N2CC(C(=O)N/N=C/c3cc([N+](=O)[O-])ccc3O)CC2=O)cc1 (stereo not given) -15.8%
COCCCNC(=O)c1cc2cc(Br)ccc2oc1=O -0.9%
FC(F)(F)c1ccc(N2CCOCC2)c(NC2=NCCCCC2)c1 2.9%
COc1ccc(/C=C2\CC/C(=C\c3ccc(OC)cc3OC)C2=O)c(OC)c1 13.5%
Cc1cc(=O)n(C)c2ccccc12 -8.5%
O=C(OC1CCN(c2ncc(C(F)(F)F)cc2Cl)CC1)c1ccc(Cl)cc1 7.7%
CCOC(=O)c1cc2c(ccn2C)n1CC(=O)N1CCC(C)CC1 13.8%
COc1ccc(/C=C/C2=NC(=C\N(C)C)/C(=O)O2)cc1 5.3%
CCOC(=O)Cn1nc(C)n(-c2c(C)cccc2C)c1=O 8.1%
CCc1nnc(NC(=O)CSc2nnc(COc3ccc(C)cc3)n2-c2ccccc2)s1 8%
CCOC(=O)Cc1csc(NC(=O)CSc2nnc(-n3nc(C)cc3C)c3ccccc23)n1 6.3%
OCc1ccccc1N=c1ssnc1Cl 43.7%
CCCC1(C)NC(=O)c2ccccc2O1 (stereo not given) 7.5%
Nc1ccc2nc(C3CCCCC3)[nH]c2c1 32.3%
COc1cc(/C=C(\C#N)c2nc3ccccc3s2)ccc1OCC(=O)Nc1ccccc1 -0.3%
CCOc1ccc(-c2csc(NC(=O)CSC3=NC(=O)CN3C(C)=O)n2)c2ccccc12 14.8%
CCCCCCN1C(=O)C(O)=C(C(C)=O)C1c1ccc(Cl)cc1 (stereo not given) 3.1%
CCC(C)(C)n1nnnc1CN1CCC(NC(=O)c2ccc(Br)cc2)CC1 7%
O=C(NC(=S)N1CCCCC1)c1cccnc1 -1.5%
Nc1ccccc1Nc1cc(-c2ccccc2)[nH]n1 28%
CCOC(=O)N1CCN(S(=O)(=O)c2ccc(C(=O)NNc3nc4c(C)cccc4s3)cc2)CC1 1.7%
CCOc1ccc(S(=O)(=O)Nc2ccc(O)c(Sc3ncn[nH]3)c2)cc1 2.5%
CC(C)(C)NC(=O)CSc1nc(N)cc(=O)[nH]1 0.4%
Cc1ccc(NCC(=O)N/N=C/c2cccc(Oc3ccccc3)c2)cc1 10.5%
CCCCOc1ccc(Nc2nc(C)cc(C)c2C#N)cc1 6.1%
CCOC(=O)c1c(C)[nH]c(C)c1C(=O)COC(=O)c1ccc(S(=O)(=O)N(CC)CC)cc1 4.4%
Cc1nc2c3cc(F)ccc3n(Cc3ccccc3F)c2s1 14.7%
Cc1nnc(Sc2cc(NCCO)c([N+](=O)[O-])c3nonc23)s1 16.6%
CCOc1ccc2oc(C(=O)NC3CCN(Cc4ccccc4)CC3)c(C)c2c1 -4.4%
Cc1cc(C)c(C(=O)Nc2ccc(S(=O)(=O)Nc3onc(C)c3C)cc2)c(C)c1 7.8%
O/N=C1/CCSc2ccccc21 9.7%
CC(=O)c1cc2c(cc1N/C(=N/S(=O)(=O)c1ccc(C)cc1)c1ccc(Cl)cc1)OCO2 7.7%
CCN=c1scc(-c2cccs2)n1/N=C/c1cc(OC)ccc1O -21.1%
CCCn1c(CCc2ccccc2)n[nH]c1=S 2.6%
N#C/C(=C\c1cc(Cl)ccc1O)C(=O)NC1CCCCC1 10.6%
CN(C)CCCN1C(=O)c2cccc3c([N+](=O)[O-])ccc(c23)C1=O 29.6%
O=C1CN2NC(=S)N(c3ccc(Cl)cc3)C2=CN1c1ccc(Cl)cc1 -2.8%
O=C1CC(C(=O)N(c2ccccc2)C(C(=O)NC2CCCC2)c2ccncc2)CS1 (stereo not given) 0.6%
CCNC(=O)Nc1ccccc1C(=O)OC -5.5%
CN1CCN(C(=O)c2cc(-c3ccco3)on2)CC1 -11%
Cc1nn(C)c(C)c1NC(=O)CC12CC3CC(CC(C3)C1)C2 -1.3%
O=C(CCNC(=O)Cn1ccc2ccccc2c1=O)NCCCN1CCN(c2ccc(F)cc2)CC1 -5.7%
CC1C(=O)Nc2ccccc2N1C(=O)C1CC1 (stereo not given) -7.6%
Cc1ccn2c(=O)cc(C)nc2c1 9%
CCOC(=O)C1=C(CSc2nc(C)cc(C)c2C#N)OC(N)=C(C#N)C1c1ccccc1 (stereo not given) 47%
COc1ccc(NC(=O)/C(N=Nc2cc(S(=O)(=O)Nc3ccc(OC)cc3)ccc2OC)=C(\C)O)cc1 -1%
CCOC(=O)C1(C)C=C(Nc2ccc(C)cc2)C(=O)N1c1ccc(C)cc1 (stereo not given) -5.2%
CNC(=O)C(=O)NCCCN1CCOCC1 -4.4%
COC(=O)C1CCN(Cc2ccc(OCCCN3CCN(c4ccc([N+](=O)[O-])cc4)CC3)cc2)CC1 14%
COc1ccc(-c2csc(Cc3nnc(N4CCOCC4)n3-c3ccccc3)n2)cc1OC -41%
Cc1csc(NC(=O)C2C3C=CC(O3)C2C(=O)O)n1 (stereo not given) 5%
O=C(/C=C/c1c[nH]c2ccccc12)c1cccc2ccccc12 42%
CCN1C(=O)c2cccc3c(NC(=O)c4ccc(S(=O)(=O)N(C)C)cc4)ccc1c23 13.6%
Cn1c(Cn2c(=O)sc3ccccc32)nnc1SCC(=O)Nc1ccccc1F 0.2%
CCN1CCN(CCOCCOc2ccccc2-c2ccccc2)CC1 -4.3%
COc1ccc(CCNC(=O)C(=O)NCC2OCCN2S(=O)(=O)c2ccc(Br)cc2)cc1OC (stereo not given) -12.7%
O=C(COC(=O)c1sc2cc(F)ccc2c1Cl)Nc1ncc(Cl)cc1Cl 13.4%
O=[N+]([O-])c1cc(-c2ncccn2)cs1 -6.6%
CC1(C)CC(=O)C(N=Nc2cc(Cl)c(Cl)c(Cl)c2)=C(O)C1 -3.4%
Cc1nnc(SCC(=O)c2ccc(C(C)C)cc2)s1 7.2%
COc1ccc(C(C)C)cc1S(=O)(=O)N1CCN(c2ccccc2)CC1 6.8%
Cc1cc(N2CCOCC2)nc2ccc(NC(=O)C3CCC(C)CC3)cc12 (stereo not given) 0.8%
Cc1ccc(C)c(NC(=O)CSc2n[nH]c(-c3ccncc3)n2)c1 4.4%
O=C(O)c1ccc(COc2ccc3ccccc3c2/C=C2/NC(=O)N(c3ccccc3)C2=O)cc1 22.6%

inhibition, active:
O=C1C=C(Nc2ccccc2)c2ccccc2C1=O 64.6%
COc1ccc(/C=N/NC(=O)c2nn(-c3ccccc3)c(=O)c3c(N)scc23)cc1 52.4%
CCN1C(=O)/C(=C/C=C2\C=CN(CC)c3ccccc32)SC1=S 64.1%
O=C1S/C(=C\c2ccc(N3CCOCC3)o2)C(=O)N1Cc1ccc(F)cc1 57.3%
CCN1/C(=C/c2cc[n+](C)cc2)C=Cc2cc(C)ccc21 66.7%
Oc1ccc(NC(=S)Nc2ccc(O)cc2)cc1 66.7%
N#Cc1c(NCCN)nc(NCc2ccccc2)c2c1CCN(Cc1ccccc1)C2 52.6%
CCOc1cc(N2CCOCC2)c(OCC)cc1NC(=O)CSc1ncn[nH]1 53%
Cc1occc1C(=O)N/N=C/c1cnn(C)c1C 64%
Cc1cccc(/C=N/NC(=O)CNc2cccc3ccccc23)n1 61.8%
COc1ccc(OC)c(-c2csc(NC(=O)c3ccc(OCC4CCCO4)cc3)n2)c1 (stereo not given) 104%
CCOC(=O)c1c(-c2ccc(C)o2)csc1N 51.6%
CCCCN1C(=O)Cc2c1nc(N)c1c(N)nc(N(CCC)CCC)c(C#N)c21 56%
COc1cc(C2Nc3ccc4ncccc4c3C3=C2C(=O)CCC3)cc(OC)c1OC (stereo not given) 52.8%
Cc1ccc(NC(=O)c2ccc(-n3cccn3)nc2)cc1 51.4%
O=C(/C=C/c1cccs1)NC1CCS(=O)(=O)C1 (stereo not given) 54.7%
CCC(=O)OCCNc1cc(Sc2nccn2C)c2nonc2c1[N+](=O)[O-] 50.8%
O=C(O)C1CCCN1c1ncccc1[N+](=O)[O-] (stereo not given) 50.8%
O=C(Nc1cccc(NC(=O)c2cccs2)c1)c1cccnc1 50.8%
COc1ccc2c([N+](=O)[O-])c(Cl)[nH]c2c1 67.9%
